# Experimental data: the OligoGym collection
# Molecular target: SLIT1
# Assay: pooled miR-30 sensor sort-seq; sequence = guide strand
# Conditions: shRNA
# Note: reference of the scale not given here.
row,Sequence,sensor-assay potency score (higher = more potent)
1,TTGACATGGGTTCAGATCCGGA,-1.04
2,TTGCTCACACAGCTCGCCCGAA,-0.836
3,TTGCAGGTCAGTGAACTGCAGG,-1.32
4,TTGCTTAAGGAACTGATCTTGT,-0.323
5,TTGAGGATCTGCCACAGGCGGA,-1.35
6,TTCAATCGCAGTTCTGCCGTGG,0.209
7,TTGACACTGAGCAACTTCTCAC,-0.268
8,TTGTGGATGCAGCTGATGCGGT,-0.921
9,TTCAATTTCTGACACCTTGTTG,-0.171
10,TAAGTTTTTTAAACATCCCAGT,-1.01
11,TTCTTGCTCTTGATCTGCCCGA,-0.859
12,TGAAGGTAGACAGCTGTCCCGG,-1.03

# Molecular target: SLITRK3
# Assay: as above
# Conditions: shRNA
row,Sequence,sensor-assay potency score (higher = more potent)
1,TTGCAGTTGACAGTCAAGCCAA,-0.544
2,TTGATGTGCAAATTACAGGTAC,-0.245
3,TTTCTCGTAGGTCCTTTCCATG,-1.36
4,TTCATGTAGATATAGTCTCTTT,-0.676
5,AATGACATTGTAATCTGCCTGC,0.274
6,TTGCACATTTGGGTAACCGGGT,-0.695
7,TTGAACTCAAAGTACAAGTAGT,-0.338
8,TTATCCACAACATCCTTCCTCT,0.0957
9,TTAACTTCACAGTAGCATGGAT,-0.128
10,TAAAAAAGAACCTTTAACCTAT,0.15
11,TCTTTTTCCAGCAAGGTCCGGT,-0.176
12,TTCTCATTGAGGTCTATCTGGA,-0.877

# Molecular target: SLITRK5
# Assay: as above
# Conditions: shRNA
row,Sequence,sensor-assay potency score (higher = more potent)
1,TACAGTGTGACACCTCTGCAAA,-1.11
2,TAATACAGTGTGACACCTCTGC,0.818
3,TAATTGACAAACTCATTGGGAT,0.191
4,TTATTCAAGAATAGCAGCTGGA,-0.212
5,TACATCTGAATAGTCAGGGCAC,0.215
6,TTGGATGAGTGACTTCAGCTGG,0.319
7,TCGCTCTGGTTCTTCTTCCTGC,-1.1
8,AACATTGCTACCTAGATGCAAA,-1.34
9,TTCCAGACTGAATCTCGCGGAT,-0.818
10,TACAGCAAACGCTAGAGTCTGC,-0.49
11,TAGTCAGAAATAAGTCTCCTTG,-0.638

# Molecular target: SLMAP
# Assay: as above
# Conditions: shRNA
row,Sequence,sensor-assay potency score (higher = more potent)
1,ATACTCTTTCTGCACATCCTTT,-0.952
2,TCAACTTCTCTAGTTCACCTTG,0.0522
3,TTTGTTTACTTGTTCTAGCTAG,0.257
